D2 PAM-1: potentiates the human D2 dopamine receptor allosterically; DiscoveRx D2 beta-arrestin cells, luminescence, 90 min; 100% = 57 uM dopamine signal; potentiation, % (no concentration beside the values); actives 0.23% (n = 360,000); AID 624464; P14416; in the data active means potentiation above about 50%; inconclusive means mostly about 30% to 49%
Target sequence (P14416 whole entry, looked up): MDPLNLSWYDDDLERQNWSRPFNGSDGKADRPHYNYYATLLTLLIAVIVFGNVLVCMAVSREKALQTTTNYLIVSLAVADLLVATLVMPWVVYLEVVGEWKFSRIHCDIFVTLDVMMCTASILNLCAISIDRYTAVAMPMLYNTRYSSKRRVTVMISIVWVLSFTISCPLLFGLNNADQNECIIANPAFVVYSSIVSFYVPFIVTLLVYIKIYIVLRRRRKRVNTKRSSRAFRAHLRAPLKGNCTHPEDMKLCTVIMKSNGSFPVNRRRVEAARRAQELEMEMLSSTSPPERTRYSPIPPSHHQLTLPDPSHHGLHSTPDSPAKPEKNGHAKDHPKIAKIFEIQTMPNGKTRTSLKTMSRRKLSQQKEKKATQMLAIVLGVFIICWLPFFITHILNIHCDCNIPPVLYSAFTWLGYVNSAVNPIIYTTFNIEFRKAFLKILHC
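PathHunter D2 cells, attached overnight at 37 deg C, received compound in DMSO plus dopamine at EC20 (50 nM final) for 90 min at 37 deg C. Beta-arrestin recruitment was read as luminescence after 1 h with detection reagent at ambient temperature.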
D2 PAM-2: positive allosteric modulators of human D2 dopamine receptor; HEK293 T-REx D2, calcium flux, EC20 dopamine potentiation; potentiation, % at 10 µM; P14416; AID 485347; actives 0.34% (n = 340,000);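 active means potentiation over 3 SD above the plate norm, cut at about 30% in these data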; further: 0% is about no effect
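Using a no-wash calcium dye in inducible, force-coupled HEK293 Trex cells expressing D2, we tracked fluorescence each second for 180 s after compound, then for 180 s after EC20 dopamine to detect augmented signalling.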
D2 antagonist: D2 dopamine receptor (human) antagonism; P14416; HEK293 TREx D2 cells, calcium flux, dopamine EC80; actives 2% (n = 340,000); inhibition, % at 10 µM; AID 485344; in the data active means inhibition above about 30%; inactive means below that, where a call was filed; further: 0% is about no effect
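Calcium flux kinetic readout in an inducible HEK293 TREx D2 line plated overnight at 30 C. After 180 s compound exposure, an EC80 dopamine challenge follows with another 180 s kinetic read to detect antagonism.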
D2 ag-1: agonists of human D2 dopamine receptor (beta-arrestin). activation, % (no concentration beside the values). actives 0.084% (n = 360,000). DiscoveRx PathHunter D2 beta-arrestin, luminescence, 90 min; 100% = 57 uM dopamine signal. AID 624465. P14416; in the data active means activation above about 40%; inconclusive means between about 15% and that limit
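Agonist mode: compounds alone added to overnight-plated D2 PathHunter cells for 90 min at 37 C, with 57 uM final dopamine (EC100) defining full response. Beta-arrestin recruitment detected by chemiluminescent reagent, read after 1 h at ambient temperature.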
D2 ag-2: activates the human D2 dopamine receptor | activation, % at 2 µM | AID 485358 | actives 0.53% (n = 340,000) | HEK293 T-REx D2 cells, calcium flux agonist mode;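 active means activation over 3 SD above normal in the single-dose calcium agonist read, cut at about 30% in these data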; further: 0% is about no effect
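Calcium-flux readout, 1 cycle/sec over 180 s following compound pin transfer, in inducible HEK293 Trex D2 cells (force-coupled); dopamine controls included. Positive calcium responses during this window marked compounds as potential agonists.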
The depositor's hits bear a star. Shown are actives, neighbours in structure and some others; about 2.4% of the full set was active somewhere.

Screening CCN(C(=O)Cn1cnc2c1c(=O)n(C)c(=O)n2C)c1ccccc1C returned D2 PAM-2 4.9 and D2 ag-2 0.5.
For Cc1cc(OC(C)C(=O)NC2CCN(Cc3ccccc3)CC2)c2c(C)cc(=O)oc2c1 (centres undefined) the results were D2 PAM-1 -33.4, D2 PAM-2 -18.6, D2 antagonist 72.9*, D2 ag-1 2.9 and D2 ag-2 -0.8.
Screening CN1C(=O)c2cccc3c(S(=O)(=O)Nc4cccc(C(=O)O)c4)ccc1c23 returned D2 PAM-2 1.5 and D2 ag-2 0.1.
Oc1oc(-c2ccccc2)nc1C=NCc1ccncc1 was read as D2 PAM-1 -12.9, D2 PAM-2 4.9, D2 antagonist 30.7*, D2 ag-1 -2.6 and D2 ag-2 0.8.
Screening O=C(COC(=O)CC1CC2CCC1C2)Nc1cc([N+](=O)[O-])ccc1F (centres undefined) returned D2 PAM-1 1.2, D2 PAM-2 31.9*, D2 antagonist -13.9, D2 ag-1 2.2 and D2 ag-2 0.1.
For O=C(CCN=C1NS(=O)(=O)c2ccccc21)OCc1nnc(-c2ccc([N+](=O)[O-])cc2)o1 the results were D2 PAM-1 68.7* and D2 ag-1 14.4.
Nc1c(C(=O)C2CC2)sc2nc(-c3cccs3)cc(C(F)(F)F)c12 was read as D2 PAM-1 -12.6, D2 PAM-2 -8.3, D2 antagonist 3.7, D2 ag-1 -6.2 and D2 ag-2 35.9*.
For Cc1cc(C)cc(C(=O)NCC(=O)OCN2C(=O)c3ccccc3C2=O)c1 the results were D2 PAM-1 -8.3, D2 PAM-2 -3.6, D2 antagonist 44.1*, D2 ag-1 -3.7 and D2 ag-2 0.1.
Screening COc1cc(NC(=O)CCn2c(-c3ccccc3)cc(C(C)=O)c2C)cc(OC)c1 returned D2 PAM-2 -6.5 and D2 ag-2 0.5.
CCOC(=O)N1CCN(S(=O)(=O)CCNC(=O)c2ccc(OC)cc2)CC1 was read as D2 PAM-1 2.5, D2 PAM-2 -8.1, D2 antagonist 34.1*, D2 ag-1 -5.0 and D2 ag-2 -0.2.
`COc1ccc(OC)c(CN2CCN(CCc3ccccc3)C(CCO)C2)c1` (centres undefined) gave D2 PAM-1 -9.0, D2 PAM-2 -17.0, D2 antagonist 44.9*, D2 ag-1 -6.3 and D2 ag-2 1.2.
Screening COc1cc(COCC(O)CN2CCN(Cc3ccccc3)CC2)cc(OC)c1OC (centres undefined) returned D2 PAM-1 -9.0, D2 PAM-2 -20.5, D2 antagonist 6.1, D2 ag-1 -0.7 and D2 ag-2 -0.4.
Screening Cc1oc2ccc(O)cc2c1C(=O)c1ccc(Cl)cc1 returned D2 PAM-1 -12.2, D2 PAM-2 -3.3, D2 antagonist 8.0, D2 ag-1 2.3 and D2 ag-2 -0.3.
Screening OCCC1CN(Cc2cc(F)ccc2F)CCN1CCCc1ccccc1 (centres undefined) returned D2 PAM-1 -5.8, D2 PAM-2 -35.5, D2 antagonist 83.2*, D2 ag-1 -7.0 and D2 ag-2 -1.0.
`C=CCn1c(/N=C/c2ccc(N(C)C)cc2)nc2ccccc21` gave D2 PAM-1 0.1 and D2 ag-1 -0.5.
S=C(Nc1ccccc1Cl)NC1CCC(NC(=S)Nc2ccccc2Cl)CC1 (centres undefined) was read as D2 PAM-1 -22.7, D2 PAM-2 4.7 and D2 ag-1 2.1.
`Cc1cc(C)cc(C(=O)Nc2ccc3[nH]c(=O)[nH]c3c2)c1` gave D2 PAM-1 0.1, D2 PAM-2 -2.4, D2 antagonist 30.2*, D2 ag-1 4.3 and D2 ag-2 -0.1.
Screening O=C1CCCN1CCCN=c1c([N+](=O)[O-])nn(-c2ccc(Cl)cc2)n1O returned D2 PAM-1 51.8*, D2 PAM-2 6.2 and D2 ag-1 9.2.
COc1ccccc1N1CCN(CCOc2c(OC)cccc2OC)CC1 was read as D2 PAM-1 -36.5, D2 PAM-2 -20.8, D2 antagonist 97.5*, D2 ag-1 -4.2 and D2 ag-2 -0.3.
`C=CCN(CC=C)C(=O)Cc1ccc(F)cc1` gave D2 PAM-1 -4.1, D2 PAM-2 -4.2, D2 antagonist 31.1*, D2 ag-1 -0.3 and D2 ag-2 0.0.
`O=C(COc1ccccc1-c1ccccc1)N/N=C/c1cccc2ccccc12` gave D2 PAM-1 -2.5, D2 PAM-2 -0.6, D2 antagonist -16.2, D2 ag-1 -0.1 and D2 ag-2 0.8.
`CCn1c(CN2CCCCC2)nc2cc(NC(=O)COc3ccccc3C(C)(C)C)ccc21` gave D2 PAM-2 -21.5 and D2 ag-2 -1.8.
`O=C(NC(=S)Nc1ccc(Cl)c(C(=O)O)c1)c1cccc(COc2ccccc2)c1` gave D2 PAM-1 -14.3, D2 PAM-2 -8.3, D2 antagonist -1.3, D2 ag-1 -2.2 and D2 ag-2 -0.6.
For Cc1ccc(C)c(Cn2c(CO)nc3ccccc32)c1 the results were D2 PAM-1 -7.7, D2 PAM-2 15.4, D2 antagonist -18.8, D2 ag-1 -2.6 and D2 ag-2 -0.5.
CC(C)CC(C(=O)Nc1ccc2c(c1)OCCO2)N1C(=O)c2ccccc2C1=O (centres undefined) was read as D2 PAM-1 -7.0, D2 PAM-2 -5.9, D2 antagonist 57.0*, D2 ag-1 6.7 and D2 ag-2 -1.6.
`CCCOc1ccc(-c2c(C(=O)N/N=C/c3ccc(C)o3)nnn2-c2nonc2N)cc1` gave D2 PAM-1 -5.7, D2 PAM-2 89.9*, D2 antagonist -0.7, D2 ag-1 -1.2 and D2 ag-2 0.0.
For Cc1cc(S(=O)(=O)N2CCN(c3ccccn3)CC2)ccc1F the results were D2 PAM-1 0.5, D2 PAM-2 -5.3, D2 antagonist 33.0*, D2 ag-1 0.4 and D2 ag-2 -0.2.
`O=C(O)c1cccnc1SCc1cccc(Cl)c1` gave D2 PAM-1 -29.0, D2 PAM-2 -22.0, D2 antagonist 44.6*, D2 ag-1 0.9 and D2 ag-2 -1.2.
CCOc1ccc(OCCCCN2CCCC2)cc1 was read as D2 PAM-1 -20.7, D2 PAM-2 -9.3, D2 antagonist -3.3, D2 ag-1 -4.4 and D2 ag-2 -0.4.
Screening O=C(c1cc2nc(-c3cccs3)cc(C(F)(F)Cl)n2n1)N1CCCc2ccccc21 returned D2 PAM-1 -6.0, D2 PAM-2 13.0, D2 antagonist 19.0, D2 ag-1 -4.6 and D2 ag-2 0.5.
`Cc1ccc(Oc2cnc3ccccc3n2)cc1` gave D2 PAM-1 -2.5, D2 PAM-2 -6.3, D2 antagonist -3.9, D2 ag-1 -3.0 and D2 ag-2 1.1.
Screening CC(C)CCNC(=O)c1cc(Sc2ccc(F)cc2F)nc2ccccc12 returned D2 PAM-2 -11.8.
O=S(=O)(c1ccccc1)n1nc(-c2ccco2)nc1NCc1ccccc1 was read as D2 PAM-2 3.0 and D2 ag-2 -0.7.

Source: PubChem BioAssay
